# According to ChEMBL document CHEMBL1961873, “Compounds: GSK PKIS; Assays: Nanosyn kinase panel” (2012):
# How the values were obtained:
# [1] = molecular target: Platelet-derived growth factor receptor beta (Homo sapiens) (UniProt P09619); conditions: at 1 µM;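 also: each value is a mean percent inhibition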
# [2] = molecular target: Tyrosine-protein kinase FRK (Homo sapiens) (UniProt P42685); conditions: at 0.1 µM
# [3] = molecular target: Tyrosine-protein kinase FRK (Homo sapiens) (UniProt P42685); conditions: at 1 µM
# [4] = molecular target: Protein-tyrosine kinase 2-beta (Homo sapiens) (UniProt Q14289); conditions: at 0.1 µM
# [5] = molecular target: Protein-tyrosine kinase 2-beta (Homo sapiens) (UniProt Q14289); conditions: at 1 µM
# [6] = molecular target: Proto-oncogene tyrosine-protein kinase receptor Ret (Homo sapiens) (UniProt P07949); conditions: at 0.1 µM
# [7] = molecular target: Proto-oncogene tyrosine-protein kinase receptor Ret (Homo sapiens) (UniProt P07949); conditions: at 1 µM
# [8] = tested on: Proto-oncogene tyrosine-protein kinase receptor Ret (Homo sapiens), P07949 [V804L]; conditions: at 0.1 µM
# [9] = tested on: Proto-oncogene tyrosine-protein kinase receptor Ret (Homo sapiens), P07949 [V804L]; conditions: at 1 µM
# [10] = tested on: Proto-oncogene tyrosine-protein kinase receptor Ret (Homo sapiens), P07949 [Y791F]; conditions: at 0.1 µM
# Chain of Proto-oncogene tyrosine-protein kinase receptor Ret (Homo sapiens), P07949 [Y791F] (P07949 whole entry Y791F): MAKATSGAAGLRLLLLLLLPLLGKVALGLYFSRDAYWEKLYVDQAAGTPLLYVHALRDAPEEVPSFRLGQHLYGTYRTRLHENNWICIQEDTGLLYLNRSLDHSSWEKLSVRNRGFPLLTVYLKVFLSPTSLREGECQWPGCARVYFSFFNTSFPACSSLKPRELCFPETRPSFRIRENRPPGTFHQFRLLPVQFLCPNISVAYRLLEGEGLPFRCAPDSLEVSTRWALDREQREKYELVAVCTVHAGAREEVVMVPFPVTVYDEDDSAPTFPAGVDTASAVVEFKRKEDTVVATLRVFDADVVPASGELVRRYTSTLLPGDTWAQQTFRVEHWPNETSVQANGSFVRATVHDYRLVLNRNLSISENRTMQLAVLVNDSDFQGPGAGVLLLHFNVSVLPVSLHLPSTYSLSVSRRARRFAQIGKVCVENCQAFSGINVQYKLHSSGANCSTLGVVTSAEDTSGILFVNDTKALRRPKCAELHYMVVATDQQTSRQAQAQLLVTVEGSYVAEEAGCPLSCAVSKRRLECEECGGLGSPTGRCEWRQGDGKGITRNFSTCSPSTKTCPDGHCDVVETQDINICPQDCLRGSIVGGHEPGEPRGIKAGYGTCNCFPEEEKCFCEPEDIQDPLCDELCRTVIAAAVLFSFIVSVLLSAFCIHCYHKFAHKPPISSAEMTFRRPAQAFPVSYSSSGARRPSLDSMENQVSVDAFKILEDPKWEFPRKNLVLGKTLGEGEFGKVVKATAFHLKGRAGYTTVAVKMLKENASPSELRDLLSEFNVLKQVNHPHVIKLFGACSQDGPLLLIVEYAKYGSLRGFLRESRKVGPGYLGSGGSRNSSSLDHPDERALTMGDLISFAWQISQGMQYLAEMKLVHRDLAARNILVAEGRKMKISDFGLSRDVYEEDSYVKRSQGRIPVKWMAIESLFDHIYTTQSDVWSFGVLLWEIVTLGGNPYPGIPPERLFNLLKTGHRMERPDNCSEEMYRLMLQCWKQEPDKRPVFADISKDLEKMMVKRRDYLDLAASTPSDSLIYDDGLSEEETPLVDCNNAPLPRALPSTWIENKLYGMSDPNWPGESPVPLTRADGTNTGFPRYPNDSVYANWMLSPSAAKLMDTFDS
# Chain of Proto-oncogene tyrosine-protein kinase receptor Ret (Homo sapiens), P07949 [V804L] (P07949 whole entry V804L): as the sequence (P07949 whole entry Y791F) above, with F791Y, V804L counted along it
# Chain of Protein-tyrosine kinase 2-beta (Homo sapiens) (Q14289 whole entry, looked up): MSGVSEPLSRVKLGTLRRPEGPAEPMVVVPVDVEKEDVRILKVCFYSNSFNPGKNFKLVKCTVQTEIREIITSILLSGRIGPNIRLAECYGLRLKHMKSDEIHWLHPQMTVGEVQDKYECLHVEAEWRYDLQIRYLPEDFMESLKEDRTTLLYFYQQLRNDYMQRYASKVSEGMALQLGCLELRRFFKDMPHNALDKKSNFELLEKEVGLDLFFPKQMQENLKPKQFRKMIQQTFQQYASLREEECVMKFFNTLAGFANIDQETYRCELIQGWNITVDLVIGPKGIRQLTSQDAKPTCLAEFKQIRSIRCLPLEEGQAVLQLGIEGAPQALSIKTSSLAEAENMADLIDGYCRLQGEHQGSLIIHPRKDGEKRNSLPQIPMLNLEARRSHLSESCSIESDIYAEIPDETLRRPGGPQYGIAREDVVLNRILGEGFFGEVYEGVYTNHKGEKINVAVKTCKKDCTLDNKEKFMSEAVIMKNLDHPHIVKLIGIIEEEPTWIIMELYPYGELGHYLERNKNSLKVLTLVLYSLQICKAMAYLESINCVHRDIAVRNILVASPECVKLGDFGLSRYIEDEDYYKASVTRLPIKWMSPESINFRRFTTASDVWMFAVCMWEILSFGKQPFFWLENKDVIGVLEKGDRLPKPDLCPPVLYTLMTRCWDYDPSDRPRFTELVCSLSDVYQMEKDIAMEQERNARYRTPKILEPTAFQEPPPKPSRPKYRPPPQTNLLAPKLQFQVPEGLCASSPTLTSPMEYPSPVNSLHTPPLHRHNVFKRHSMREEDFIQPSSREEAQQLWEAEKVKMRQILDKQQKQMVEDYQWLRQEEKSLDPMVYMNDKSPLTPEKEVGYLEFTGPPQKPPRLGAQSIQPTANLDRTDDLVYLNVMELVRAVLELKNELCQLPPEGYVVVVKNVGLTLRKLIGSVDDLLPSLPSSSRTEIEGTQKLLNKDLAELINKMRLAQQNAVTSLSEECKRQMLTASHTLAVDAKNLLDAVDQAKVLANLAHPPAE
# Chain of Tyrosine-protein kinase FRK (Homo sapiens) (P42685 whole entry): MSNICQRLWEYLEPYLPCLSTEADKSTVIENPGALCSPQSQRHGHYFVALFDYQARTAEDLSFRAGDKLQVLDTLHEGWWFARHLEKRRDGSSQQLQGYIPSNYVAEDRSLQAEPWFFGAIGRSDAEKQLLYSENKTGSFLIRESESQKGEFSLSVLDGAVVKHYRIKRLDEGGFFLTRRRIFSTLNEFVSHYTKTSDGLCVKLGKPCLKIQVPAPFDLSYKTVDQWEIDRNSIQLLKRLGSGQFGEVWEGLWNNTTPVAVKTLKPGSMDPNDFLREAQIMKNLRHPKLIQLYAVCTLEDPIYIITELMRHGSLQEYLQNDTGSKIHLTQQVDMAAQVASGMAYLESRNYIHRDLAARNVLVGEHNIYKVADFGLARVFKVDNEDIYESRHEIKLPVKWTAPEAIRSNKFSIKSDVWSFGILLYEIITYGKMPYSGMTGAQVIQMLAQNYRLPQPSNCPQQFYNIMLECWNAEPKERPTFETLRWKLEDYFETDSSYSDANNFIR
# Chain of Proto-oncogene tyrosine-protein kinase receptor Ret (Homo sapiens) (P07949 whole entry): as the sequence (P07949 whole entry Y791F) above, with F791Y counted along it
# Chain of Platelet-derived growth factor receptor beta (Homo sapiens) (P09619 whole entry): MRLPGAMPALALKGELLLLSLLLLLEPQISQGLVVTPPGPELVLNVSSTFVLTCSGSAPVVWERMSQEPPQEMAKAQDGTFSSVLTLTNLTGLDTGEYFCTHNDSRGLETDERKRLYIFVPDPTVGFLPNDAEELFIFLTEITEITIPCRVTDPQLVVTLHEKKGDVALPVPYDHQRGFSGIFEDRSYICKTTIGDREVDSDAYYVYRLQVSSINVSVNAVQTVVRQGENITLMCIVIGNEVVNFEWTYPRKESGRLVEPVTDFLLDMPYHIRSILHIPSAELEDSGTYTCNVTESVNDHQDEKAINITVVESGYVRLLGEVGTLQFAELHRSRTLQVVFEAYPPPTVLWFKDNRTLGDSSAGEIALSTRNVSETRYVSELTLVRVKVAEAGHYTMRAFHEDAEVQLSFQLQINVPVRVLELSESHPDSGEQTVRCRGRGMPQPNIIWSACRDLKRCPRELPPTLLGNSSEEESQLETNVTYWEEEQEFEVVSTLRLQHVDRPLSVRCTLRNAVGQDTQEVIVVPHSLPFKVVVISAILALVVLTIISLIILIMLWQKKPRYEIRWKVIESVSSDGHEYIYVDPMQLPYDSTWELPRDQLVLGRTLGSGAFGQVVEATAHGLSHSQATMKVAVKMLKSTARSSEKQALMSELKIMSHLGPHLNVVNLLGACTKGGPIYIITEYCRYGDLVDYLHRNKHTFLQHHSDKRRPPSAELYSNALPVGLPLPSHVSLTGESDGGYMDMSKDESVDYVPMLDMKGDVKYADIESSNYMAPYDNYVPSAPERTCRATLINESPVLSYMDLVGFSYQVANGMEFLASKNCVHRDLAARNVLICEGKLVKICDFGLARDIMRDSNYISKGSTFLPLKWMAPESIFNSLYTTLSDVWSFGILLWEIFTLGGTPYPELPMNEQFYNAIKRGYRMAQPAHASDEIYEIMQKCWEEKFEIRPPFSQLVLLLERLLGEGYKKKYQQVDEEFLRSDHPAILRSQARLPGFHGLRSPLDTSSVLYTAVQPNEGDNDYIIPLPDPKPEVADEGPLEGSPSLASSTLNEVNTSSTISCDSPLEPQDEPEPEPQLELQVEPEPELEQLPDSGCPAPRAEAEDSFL
SMILES,inhibition [1],inhibition [2],inhibition [3],inhibition [4],inhibition [5],inhibition [6],inhibition [7],inhibition [8],inhibition [9],inhibition [10]
ON=C1CCc2cc(-c3nc(C4CCNCC4)[nH]c3-c3ccncc3)ccc21,23.3%,2.38%,-1.06%,1.86%,1.17%,1.22%,7.25%,6.18%,-3.85%,1.94%
CS(=O)(=O)CCNCc1nc(-c2ccc3ncnc(Nc4ccc(OCc5cccc(C(F)(F)F)c5)cc4)c3c2)cs1,10.1%,1.71%,0.38%,-1.25%,2.41%,5.26%,4.11%,2.89%,5.13%,7.97%
Cc1ccc2c(-c3ccnc(Nc4ccc5c(c4)OCCO5)n3)c(-c3ccc(C(F)(F)F)cc3)nn2n1,4.63%,-1.35%,-0.65%,-0.75%,2.42%,-1.02%,3.09%,0.74%,1.64%,1.62%
Cc1ccc(C(=O)NC2CC2)cc1-c1ccc2[nH]ncc2c1,6.94%,-2.56%,-4.36%,-4.62%,-8.03%,-2.17%,-0.48%,-1.65%,0.72%,-3.09%
N#Cc1c(NC(=O)c2ccccc2F)sc2c1CCCC2,3.62%,-0.85%,-1.09%,,-8.67%,-2%,3.21%,0.24%,2.29%,-0.3%
CN(C)C(=O)O[C@H]1CN[C@H](C#Cc2cc3ncnc(Nc4ccc(OCc5cccc(F)c5)c(Cl)c4)c3s2)C1,6.43%,1.37%,1.4%,6.18%,3.98%,4.97%,19.5%,3.2%,4.12%,3.68%
CCn1c(-c2nonc2N)nc2c(C#CC(C)(C)O)nc(OCCNC)cc21,24.2%,3.46%,3.09%,8.7%,10.6%,8.91%,23.6%,2.4%,4.07%,7.43%
Cc1nc(-c2ccccc2)n2nc(NCCCN3CCOCC3)ncc12,5.95%,3.57%,2.61%,1.99%,10.1%,0.76%,6.88%,2.64%,7.97%,4.35%
FC(F)(F)c1ccc(-c2nn3ncccc3c2-c2ccnc(Nc3ccc4c(c3)OCCO4)n2)cc1,17.4%,1.38%,2.35%,2.83%,1.96%,8.08%,29.2%,9.12%,14.3%,8.67%
Nc1ccc(C#Cc2cncnc2Nc2ccc(OCc3cccc(F)c3)c(Cl)c2)cc1,3.64%,0.8%,1.06%,-4.77%,0.23%,6.12%,7.18%,9.98%,3.18%,2.75%
NS(=O)(=O)c1cccc(-c2cc3ccncc3cc2OCc2ccccc2)c1,11.8%,3.66%,1.68%,,,6.15%,14.3%,6.02%,14.3%,12.6%
c1ccc(Nc2ncc(-c3ccccc3)o2)cc1,36%,3.95%,4.95%,10.4%,14.3%,6.9%,9.61%,2.13%,6.39%,5.1%
COc1cc2ncnc(Nc3ccc4c(cnn4Cc4ccccc4)c3)c2cc1OC,6.26%,1.94%,6.16%,6.05%,9.57%,8.77%,28.6%,3.73%,9.3%,9.71%
Cc1cc(Cl)cc2c1NC(=O)C2=NNc1ccc(S(N)(=O)=O)cc1,6.52%,1.54%,3.32%,,,2.45%,-0.28%,3.83%,7.51%,-0.41%
CCn1c(-c2nonc2N)nc2ccc(F)cc21,4.28%,2.61%,1.89%,,,6.24%,5.07%,3.33%,15.8%,6.33%
CC(C)c1ccc2c(c1)NC(=O)/C2=N/Nc1ccc(S(N)(=O)=O)cc1,29.8%,-0.9%,2.77%,,,8.25%,34%,1.58%,6.41%,4.75%
Cc1cc(O)cc(C)c1/C=C/c1cncc(C(=O)N(C)C)c1,10%,-0.14%,1.73%,5.04%,3.05%,8.48%,11.8%,6.64%,9.06%,8.23%

SMILES,inhibition [1],inhibition [2],inhibition [3],inhibition [4],inhibition [5],inhibition [6],inhibition [7],inhibition [8],inhibition [9],inhibition [10]
CN(C)CCCn1c(-c2nonc2N)nc2cnccc21,11.6%,2.2%,1.55%,9.44%,4.55%,7.25%,8.04%,1.93%,2.02%,2.47%
NS(=O)(=O)c1ccc(NC=C2C(=O)Nc3ccc4ncsc4c32)cc1,89.8%,4.28%,4.47%,21.8%,66.8%,47.7%,79.9%,59%,78.3%,46.1%
Nc1nccc(-c2c(-c3ccc(F)cc3)ncn2CCCN2CCOCC2)n1,11.8%,1.5%,1.08%,9.24%,8.65%,4.75%,5.26%,1.67%,4.72%,2.28%
O=C1Nc2ccc(-c3cccnc3)cc2C1=Cc1cc(Br)c(O)c(Br)c1,,1.84%,5.49%,9.77%,9.16%,-0.83%,7.95%,2.79%,16.2%,8.02%
COc1cc(Nc2nccc(-c3cnn4ncccc34)n2)cc(OC)c1,84.5%,1.76%,5.05%,38.9%,95.9%,9.58%,25.4%,6.17%,33.5%,4.62%
COc1ccc(-c2nn3ncccc3c2-c2ccnc(Nc3cccc(C(F)(F)F)c3)n2)cc1,5.95%,1.12%,2.91%,6.13%,6.4%,2.63%,,2.06%,3.74%,3.38%
Nc1nccc(-c2c(-c3ccc(F)cc3)nn3cc(C(F)(F)F)ccc23)n1,2.13%,-1.38%,1.04%,,,2.76%,-0.03%,0.95%,0.97%,-0.45%
CC(C)c1ccc(Nc2nccc(-c3cnn4ncccc34)n2)cc1,40.8%,0.49%,1.12%,12%,45.8%,6.8%,14.4%,4.06%,10.1%,5.09%
CN1CCN(C(=O)c2ccc(NC(=O)Nc3ccc(N(C)c4ccnc(Nc5ccc(CS(C)(=O)=O)cc5)n4)cc3)cc2)CC1,79.3%,1.47%,4.04%,29.2%,88.6%,38.8%,76.8%,27.2%,67.1%,60.7%
COc1cc2ncnc(Nc3ccc(C)c(O)c3)c2cc1OC,76.6%,7.74%,19.9%,12.5%,18.9%,83.6%,89.4%,3.3%,11.3%,76.8%
c1ccc(Cc2nc3ccc(Nc4ncnc5ccccc45)cc3[nH]2)cc1,14.8%,2.62%,0.81%,2.62%,13.4%,4.63%,9.44%,2.59%,9.82%,3.35%
COc1ccc2ncnc(Nc3ccc(OCc4ccccc4)cc3)c2c1,7.02%,0.42%,0.42%,-1.91%,5.66%,3.22%,5.23%,0.54%,7.26%,4.16%
CCS(=O)(=O)c1ccc(OC)c(Nc2nccc(N(C)c3ccc4c(C)n[nH]c4c3)n2)c1,70.9%,20.6%,70.2%,4%,19%,64.8%,83.5%,4.04%,8.57%,58.1%
[O-][S+]1CCN(Cc2ccc(-c3ccc4ncnc(Nc5ccc(OCc6ccccc6)c(Cl)c5)c4c3)o2)CC1,4.43%,0.22%,1.48%,6.05%,1.47%,3.12%,3.49%,2.69%,3.13%,4.06%
Cc1ccc2c(-c3ccnc(Nc4cccc(C(F)(F)F)c4)n3)c(-c3ccccc3)nn2n1,85.2%,5%,30.1%,16.5%,59.5%,15.4%,51%,2.52%,3.3%,6.2%
N#Cc1cccc(Nc2nccc(-c3cnn4ncccc34)n2)c1,65.1%,5.2%,16%,21.6%,71%,8.71%,37.4%,6.87%,43.8%,7.91%
COC(=O)Nc1nc2cc(Oc3ccc(NC(=O)Nc4cccc(Br)c4)cc3)ccc2[nH]1,35.9%,2.82%,1.12%,5.36%,9.53%,69.7%,80.6%,37.5%,66.5%,66.4%
